Rows were chosen to be rich in hits. Some 2.4% of all compounds tested hit in one or more screens of this group.
Prx2 Sm inh – Schistosoma mansoni Prx2 inhibition; S. mansoni Prx2 activity coupled to TGR/GSH (TGR is thioredoxin glutathione reductase), NADPH fluorescence loss, qHTS; Potency, µM; actives 0.07% (n = 65,000)
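Activity is read as the drop in NADPH fluorescence (365/450 nm), recorded every 30 sec for 8 min after H2O2 addition. Prx2 is coupled to TGR-driven NADPH oxidation through glutathione, in phosphate buffer pH 7.4.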
AmpC nodet inh – inhibitors of E. coli AmpC beta-lactamase without detergent; P00811; AmpC nitrocefin hydrolysis, absorbance 480 nm, no detergent; Potency, µM (doses to about 28.7 µM), inactives show top-dose activity change, negative = inhibition; actives 1.8% (n = 71,000); note: % of control where 0% means no effect
Target sequence (P00811 whole entry, looked up): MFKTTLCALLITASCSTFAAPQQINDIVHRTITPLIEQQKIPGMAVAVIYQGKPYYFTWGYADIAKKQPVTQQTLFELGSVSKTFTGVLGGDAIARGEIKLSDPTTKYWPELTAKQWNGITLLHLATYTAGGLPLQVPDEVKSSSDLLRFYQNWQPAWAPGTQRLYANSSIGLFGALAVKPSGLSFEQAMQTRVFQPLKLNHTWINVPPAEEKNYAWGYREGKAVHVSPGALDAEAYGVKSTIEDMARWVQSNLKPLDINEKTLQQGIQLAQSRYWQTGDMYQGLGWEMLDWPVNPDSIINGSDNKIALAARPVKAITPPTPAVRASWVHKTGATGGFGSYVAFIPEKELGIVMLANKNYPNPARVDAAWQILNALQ
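AmpC, 20 mM phosphate pH 7.0; 15 min cpd preinc, RT; start with nitrocefin (800 uM stock); A480 kinetic read, 20 s intervals, 4 min. No-enzyme wells = negative control.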
LT uptake inh – inhibitors of anthrax lethal toxin internalization; actives 0.67% (n = 70,000); AID 912; Cells, anthrax lethal toxin internalization, FRET ratio (460/530); Potency, µM (doses to about 40 µM), without a hit: at the highest dose activity change, negative = inhibition, hits mostly inhibitors; note: % is set by controls: 0 for no effect and ±100 for the full control effect; nearly all actives have a fitted effect of over 50% in size
AmpC inh det – AmpC beta-lactamase inhibition, detergent assay; Potency, µM (highest dose often 28.7 µM), for the others: top-dose activity change, negative = inhibition; purified AmpC, nitrocefin hydrolysis with detergent; AID 584; actives 0.09% (n = 71,000); P00811; active = well fitted curve in the direction sought with a large enough effect; inconclusive = small, poorly fitted or top-dose-only effect; note: % is set by controls: 0 for no effect and ±100 for the full control effect
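E. coli AmpC (5.3 nM) in 20 mM phosphate pH 7.0 with 0.01% Triton X-100, preincubated 15 min RT with compound; nitrocefin (2 uL of 800 uM stock) hydrolysis followed by 480 nm absorbance every 20 s over 4 min.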
Starred values were filed as active, the others as inactive; [ ] = dose if it differs, or a comment. Unless noted, calls come from the whole dose curve. Potency is the fitted concentration of half-maximal effect.

Results for O=C(CC1Oc2ccccc2NC1=O)NCCCN1CCOCC1 (configuration not stated) ?
Prx2 Sm inh: >57; AmpC nodet inh: 2%; LT uptake inh: 7%; AmpC inh det: 9%

How did Cc1n[nH]c(C)c1S(=O)(=O)N(CC(=O)N1CCc2ccccc21)c1ccc(C(C)C)cc1 do in these assays?
Prx2 Sm inh: >57; AmpC nodet inh: 4µM*[single pt active]; LT uptake inh: 6%; AmpC inh det: 11%

What do the screens show for `CCCCn1nnc(NC(=O)COc2cc(C)ccc2C(C)C)n1`?
Prx2 Sm inh: >57; AmpC nodet inh: 26%; LT uptake inh: 10µM*; AmpC inh det: -3%

How did O=C(c1ccc(-c2ccccc2)cc1)N1CCN(c2nc3ccccc3o2)CC1 do in these assays?
Prx2 Sm inh: >57; AmpC nodet inh: 4µM*[single pt active]; LT uptake inh: -9%; AmpC inh det: 8%

Results for CCOC(=O)C1CCN(c2c(NCCCN3CCN(Cc4ccccc4)CC3)c(=O)c2=O)CC1 ?
Prx2 Sm inh: >57; AmpC nodet inh: 19%; LT uptake inh: 3%; AmpC inh det: 10%

Results for O=C(NCCN1C(=O)C2C3C=CC(C3)C2C1=O)Nc1ccc(Br)cc1 (configuration not stated) ?
Prx2 Sm inh: >57; AmpC nodet inh: 4µM*[single pt active]; LT uptake inh: -13%; AmpC inh det: 14%

What do the screens show for `CC(C)CC(C(=O)Nc1ccc2c(c1)OCCO2)N1C(=O)c2ccccc2C1=O` (configuration not stated)?
Prx2 Sm inh: >57; AmpC nodet inh: 22%; LT uptake inh: -14%; AmpC inh det: 2%

What do the screens show for `Cc1cnc(CNc2ncnc3ccc(-c4ccccc4Cl)cc23)cn1`?
Prx2 Sm inh: >57; AmpC nodet inh: 130%; LT uptake inh: inconclusive; AmpC inh det: 6%

What do the screens show for `Cc1ccccc1S(=O)(=O)Cc1ccc(C(=O)N2CCN(c3cccc(C)c3C)CC2)o1`?
Prx2 Sm inh: >57; AmpC nodet inh: 85%; LT uptake inh: inconclusive; AmpC inh det: -3%

What do the screens show for `O=C(c1ccncc1)N1CCC2(CCN(Cc3nccs3)CC2)CC1`?
Prx2 Sm inh: >57; AmpC nodet inh: 8%; LT uptake inh: 19%; AmpC inh det: 3%

What do the screens show for `CC(=O)[C@@H]1[C@H]2[C@@H](C(=O)[C@H]3OC[C@H]2O3)[C@@H]2C=Cc3ccccc3N12`?
Prx2 Sm inh: >57; AmpC nodet inh: 71%; LT uptake inh: -9%; AmpC inh det: -2%

Results for CCCc1cc(C(=O)Nc2ccc(C)cc2)no1 ?
Prx2 Sm inh: >57; AmpC nodet inh: 4µM*[single pt active]; LT uptake inh: inconclusive; AmpC inh det: 16%

Results for COc1ccc(-c2csc(N(CC3CCCO3)C(=O)c3cccs3)n2)cc1 (configuration not stated) ?
Prx2 Sm inh: >57; AmpC nodet inh: 27%; LT uptake inh: -26%; AmpC inh det: 2%

How did CC(=O)c1ccc(OCC(O)CN2CCN(CCO)CC2)cc1 (configuration not stated) do in these assays?
Prx2 Sm inh: >57; AmpC nodet inh: 4µM*[single pt active]; LT uptake inh: 1%; AmpC inh det: 11%

Results for CN1CSC2=C(C#N)C(c3cccc(OCc4ccccc4)c3)CC(=O)N2C1 (configuration not stated) ?
Prx2 Sm inh: >57; AmpC nodet inh: 4µM*[single pt active]; LT uptake inh: inconclusive; AmpC inh det: 13%

Results for COc1ccc(Oc2ncc3nc(-c4ccccc4)c(=O)n(CCC#N)c3n2)cc1 ?
Prx2 Sm inh: >57; AmpC nodet inh: 19%; LT uptake inh: inconclusive; AmpC inh det: 0%

How did O=C(c1ccccc1C(=O)N1CCN(c2ccccc2F)CC1)N1CCN(c2ccccc2F)CC1 do in these assays?
AmpC nodet inh: 129%; LT uptake inh: -14%; AmpC inh det: -1%

How did CNC/C(Cl)=N/S(=O)(=O)c1ccc(C)cc1 do in these assays?
AmpC nodet inh: 2%[5.75 µM]; LT uptake inh: -7%[8 µM]; AmpC inh det: -3%[5.75 µM]

Results for O=C(CSc1nnc(CNc2ccccc2)o1)N1CCc2ccccc21 ?
Prx2 Sm inh: >57; AmpC nodet inh: 16µM*[single pt active]; LT uptake inh: 1%; AmpC inh det: 0%

How did CSc1cccc(NC(=O)c2nnn(Cc3ccccc3)c2N)c1 do in these assays?
Prx2 Sm inh: >57; AmpC nodet inh: -16%; LT uptake inh: inconclusive; AmpC inh det: -2%

What do the screens show for `COC(=O)NC(c1cccc(F)c1)C(C(C)=O)C(=O)OC` (configuration not stated)?
LT uptake inh: -2%[8 µM]

What do the screens show for `CO[C@@H]1COC(=O)C/C=C\[C@@H](C)[C@H](OC)COC(=O)C/C=C\[C@H]1C`?
LT uptake inh: -2%[8 µM]

How did Cc1ccc2c(c1)NC(=O)C(CC(=O)NCCCN1CCCCC1C)O2 (configuration not stated) do in these assays?
Prx2 Sm inh: >57; AmpC nodet inh: 25%; LT uptake inh: -12%; AmpC inh det: 10%

What do the screens show for `CCC(C)NC(=O)CCC(=O)Nc1ccc2nc(N3CCOCC3)cc(C)c2c1` (configuration not stated)?
Prx2 Sm inh: >57; AmpC nodet inh: 31%; LT uptake inh: 6%; AmpC inh det: -4%

What do the screens show for `COc1ccc2c(c1)c(CCN1CCOCC1)c(C)n2C(=O)c1cccc(Cl)c1Cl`?
LT uptake inh: 13µM*

What do the screens show for `COc1ccc(NC(=O)C2CCCN(S(=O)(=O)c3cccnc3)C2)c(OC)c1` (configuration not stated)?
Prx2 Sm inh: >57; AmpC nodet inh: 4µM*[single pt active]; LT uptake inh: -2%; AmpC inh det: 16%

Results for C[C@H]1[C@H](NC(=O)/C(=N/OC(C)(C)C(=O)O)c2csc(N)n2)C(=O)N1S(=O)(=O)O (stereo in doubt) ?
Prx2 Sm inh: >57; AmpC nodet inh: 0.00079µM*; LT uptake inh: -3%[3.58 µM]; AmpC inh det: 0.002µM*

Results for COc1ccc(CCNC(=O)C2(C)CCC(=O)N2Cc2ccc3c(c2)OCO3)cc1OC (configuration not stated) ?
Prx2 Sm inh: >57; AmpC nodet inh: 4µM*[single pt active]; LT uptake inh: -1%; AmpC inh det: 11%

Results for Cc1cccc(-n2c(Cc3cc(=O)[nH]c(=O)[nH]3)nnc2SCC(=O)NCC2CCCO2)c1 (configuration not stated) ?
Prx2 Sm inh: >57; AmpC nodet inh: 4µM*[single pt active]; LT uptake inh: 2%; AmpC inh det: 14%

Results for Cc1nc2cnc(N(C)C)nc2n(CCc2ccccc2)c1=O ?
Prx2 Sm inh: >57; AmpC nodet inh: 32%; LT uptake inh: inconclusive; AmpC inh det: 1%

How did O=C(Cn1ncc2c1-c1ccccc1OC2)N(Cc1ccco1)C1CCCCC1 do in these assays?
Prx2 Sm inh: >57; AmpC nodet inh: 81%; LT uptake inh: -11%; AmpC inh det: 11%

Results for CC(=O)Oc1ccc2cc(-c3nc4ccccc4n3C)c(=O)oc2c1 ?
Prx2 Sm inh: 18*; AmpC nodet inh: 24%; LT uptake inh: inconclusive; AmpC inh det: 4%

Results for CCCC[C@@H]1C[C@H]1C(NC(=O)c1ccco1)c1ccc(-c2ccccc2)cc1 (some centres not stated) ?
Prx2 Sm inh: >57; AmpC nodet inh: 13µM*[single pt active]; LT uptake inh: -10%; AmpC inh det: -3%

Results for NC(=O)CI ?
Prx2 Sm inh: inconclusive; AmpC nodet inh: 13µM*; LT uptake inh: 0%; AmpC inh det: -12%

How did COc1cccc(-c2cncnc2NCc2cccnc2)c1 do in these assays?
Prx2 Sm inh: >57; AmpC nodet inh: 11%; LT uptake inh: -2%; AmpC inh det: 7%

From PubChem BioAssay
